This passage reports outcome and AC50 results from PubChem BioAssay (EPA / NIEHS).

Calls of active or inactive are those of the source. Rule for the calls: active = hit-call score of the fitted dose curve at least 0.9, where 1 is the maximum; inactive = score below 0.9.

A short description of the assay: APR_HepG2_p53Act_72hr: Apredica 72-hour HepG2 Assay for p53 Activation (AID 2282923).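 Note: average cellular p53 protein immunofluorescence intensity in HepG2 cells.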 To be noted: high-content imaging, actives raise or lower the signal. The protocol:
APR_HepG2_72hr is a cell-based, multiplexed-readout assay that uses HepG2, a human liver cell line, with measurements taken at 72 hours after chemical dosing in a 384-well plate.APR_HepG2_p53Act_72hr is one of 10 assay component(s) measured or calculated from the APR_HepG2_72hr assay. It is designed to make measurements of dna content, a form of viability reporter, as detected with fluorescence intensity signals by HCS Fluorescent Imaging technology.Data from the assay component APR_HepG2_p53Act_72hr was analyzed into 1 assay endpoint. This assay endpoint, APR_HepG2_p53Act_72hr, was analyzed with bidirectional fitting relative to DMSO as the negative control and baseline of activity. Using a type of viability reporter, measures of protein for gain or loss-of-signal activity can be used to understand the signaling at the pathway-level as they relate to the gene TP53. Furthermore, this assay endpoint can be referred to as a primary readout, because this assay has produced multiple assay endpoints where this one serves a signaling function. To generalize the intended target to other relatable targets, this assay endpoint is annotated to the dna binding intended target family, where the subfamily is tumor suppressor.
Cells were treated with dimethyl sulfoxide (DMSO) as a solvent control at a final concentration of 0.5% v/v or with compounds in DMSO with a resulting final DMSO concentration of 0.5% v/v. Compound treatment was done at concentrations of 0.39, 0.78, 1.56, 3.12, 6.24, 12.5, 25, 50, 100, and 200 uM in duplicate on each plate. Cells were treated with compounds for 1, 24, or 72 hr. Carbonyl […] m-chloro-phenylhydrazone (CCCP) and taxol were used as positive controls for mitochondrial function and cytoskeletal stability, respectively; DMSO served as the negative control for this experiment. Cells were fixed by the direct addition of 50 uL formaldehyde in Hank's Balanced Salt Solution (HBSS) to a final concentration of 3.7%. After incubation in the fixation medium for 30 min at room temperature (293-298 K), cells were rinsed twice with HBSS and treated with cell permeabilization buffer (16 uL of 0.5% Triton X-100) for 10 min at room temperature (293-298 K) before labeling. For mitochondrial membrane potential and mitochondrial measurements, pre-fixed cells were incubated with 50 uL of MitoTracker Red CMXRos (Invitrogen) at a concentration of 250 nM for 30 min before fixation. In the remaining cases, post-fixed cells were labeled by incubation with a multiplexed mixture of primary antibodies in HBSS for 60 min at room temperature (293-298 K) to detect immunoreactivity of c-Jun (1:500), phospho-histone H3 (1:100), phospho-histone H2A.x (1:200), p53 (1:400), alpha-tubulin (1:200) and Hoechst 33342 (2 ug/mL). Cells were labeled for multiplexed imaging on two separate plates: a) Hoechst 33342, MitoTracker Red, phospho-histone H3, and alpha-tubulin, and b) Hoechst 33342, phospho-histone H2A.x, and c-Jun. A final rinse with HBSS (50 uL) was performed before analysis. The primary and secondary antibodies for the proteins were phospho-histone H3 (rabbit anti-phospho-histone H3 and FITC-donkey anti-rabbit IgG), phospho-histone H2A.x (mouse anti-phospho-histone H2A.x and FITC-donkey anti-mouse IgG), c-Jun (rabbit anti-phospho-c-Jun and Cy3-donkey anti-rabbit IgG), p53 (sheep anti-p53 and Cy5-donkey anti-sheep IgG), alpha-tubulin (mouse anti-alpha-tubulin and Cy5-donkey anti-mouse IgG). These antibodies are available as the CellCiphr HepG2 assay kit (Millipore).Digital images of each well were captured using a Cellomics ArrayScan VTI (Thermo Scientific Cellomics) (0.8 NA objective, 0.63x optical coupler, and XF-93 filter set) at 20x magnification. The images were acquired using the autofocus feature of the ArrayScan instrument, which entails the following steps. First, the camera focuses on channel 1 (Hoechst 33342), where nuclei are identified. Second, a Z offset of 1 um is used for capturing mitochondria (MitoTracker Red). […]
With `Cc1cc(O)ccc1Cl`, the molecule was called inactive. Same read-out and setting: under `c1ccc(-c2ccccc2)cc1` stands “inactive”. Still for that read-out and setting: as for `C[C@]12CCC(=O)C=C1CC[C@@H]1[C@@H]2CC[C@@]2(C)[C@H]1CC[C@]2(C)O`, the entry is “inactive”; as for `CC(C)(O)C(=O)Nc1ccc([N+](=O)[O-])c(C(F)(F)F)c1`, “inactive”; as for `Cc1cccc([N+](=O)[O-])c1`, “inactive”. On the same count and under the same terms, under `Cc1cccc(C)c1N` stands “inactive”; under `CCOP(=S)(OCC)SCSC(C)(C)C`, “inactive”; under `c1cc2ccc3cccc4ccc(c1)c2c34`, “inactive”. Turning to `COS(=O)(=O)OC`, the call was inactive. As to `CCCN(CCC)N=O`, the result was inactive. Consider `CCOC(=O)C(O)(c1ccc(Cl)cc1)c1ccc(Cl)cc1`, for which the concentration at half-maximal activity (AC50) is 49.4 µM (active).

With `C1CC2OC2CC1C1CO1` (stereo not given), the outcome was inactive. Turning to `O=C(O)C(F)(F)C(F)(F)C(F)(F)C(F)(F)C(F)(F)C(F)(F)C(F)(F)C(F)(F)C(F)(F)F`, the AC50 was 113 µM (active). Consider `CN(C)CCO`, for which the molecule was classed as inactive.

For `Clc1ccc(Cl)cc1`, the molecule was called inactive. On the same count and under the same terms, as for `Cc1cc2c3c(c1)C(c1ccccc1)=N[C@@H](NC(=O)c1ccncc1)C(=O)N3CC2`, the entry is “inactive”; as for `O=C(NC(=O)c1cc(F)c(F)cc1Cl)Nc1cc(F)ccc1N1CCC(C(=O)O)CC1`, “inactive”. Regarding `Nc1ccc(-c2ccc(N)cc2)cc1`, the AC50 was 106 µM (active).

Turning to `C=CC(N)=O`, the molecule was called inactive.

For the molecule `C[C@]12CCC(=O)C=C1CC[C@@H]1[C@@H]2CC[C@]2(C)C(=O)CC[C@@H]12`, the result was inactive. Consider `O=C(O)C(F)(F)C(F)(F)C(F)(F)C(F)(F)C(F)(F)F`, for which the result was inactive.

`O=S(=O)(O)C(F)(F)C(F)(F)C(F)(F)C(F)(F)F`: the result was inactive.

Take `O=C(N[C@H]1CN2CCC1CC2)c1cc2ccoc2cn1`: the outcome was inactive.

As to `Nn1cnnc1`, the call was inactive. For `CCC(C)(c1ccc(O)cc1)c1ccc(O)cc1`, the call was inactive.

Take `O=C(NC(=O)c1c(F)cccc1F)Nc1cc(Cl)c(OC(F)(F)C(F)F)c(Cl)c1`: the AC50 is 6.27 µM (active). `Clc1ccc(C(c2ccccc2Cl)C(Cl)(Cl)Cl)cc1` (stereo not given): the molecule was classed as inactive. On the same count and under the same terms, as for `O=NN(c1ccccc1)c1ccccc1`, the entry is “inactive”. Consider `Oc1ccc(Cl)cc1Cl`, for which the call was inactive. Same read-out and setting: as for `Cc1ccccc1O`, the entry is “inactive”. As to `Cc1cc(-c2ccc(N)c(C)c2)ccc1N`, the outcome was inactive. In the case of `CCCCCCCCCC[N+](C)(C)CCCCCCCCCC`, the AC50 is 3.25 µM (active). For the molecule `Cc1ccccc1[N+](=O)[O-]`, the molecule was called inactive.

In the case of `NS(=O)(=O)C(F)(F)C(F)(F)C(F)(F)C(F)(F)C(F)(F)C(F)(F)C(F)(F)C(F)(F)F`, the AC50 was 61.7 µM (active). As to `CCCCCCCCOC(=O)c1ccccc1C(=O)OCCCCCCCC`, the result was inactive.

With `O=C(O)C(F)(F)C(F)(F)C(F)(F)C(F)(F)C(F)(F)C(F)(F)C(F)(F)C(F)(F)F`, the concentration at half-maximal activity (AC50) is 106 µM (active). As to `CC#Cc1cc(C)nc(Nc2ccccc2)n1`, the concentration at half-maximal activity (AC50) is 103 µM (active). As for `ClC(Cl)=C(c1ccc(Cl)cc1)c1ccc(Cl)cc1`, the outcome was inactive. For `C=CC(=O)NCNC(=O)C=C`, the molecule was classed as inactive. Same read-out and setting: as for `Clc1ccc(C(Cl)(Cl)Cl)cc1`, the entry is “inactive”.

For orientation: AC50 means the concentration giving half of the maximal activity seen.
